This is an account of results in PubChem BioAssay (NCI).

This is part of a sample that, as a whole, favours compounds with a hit. Of some 83,000 tested, about 20% had one in any assay.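 In brief: 96-well plates, 48 h treatment, single concentration, percent growth endpoint.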 A number with no mark means an inactive call. Activity calls are given as the source filed them. The calls were made as follows: active = growth percent below 10; inactive = the rest.

Holding throughout (assay): NCI-60 one-dose screen, 48 h (100 = growth as untreated, 0 = no growth, -100 = all killed)
One assay concerns HCT-15 colon. The note with it: 10 µM unless noted.
The subject of the next assay is HT29 colon. To be noted: 10 µM unless noted.
The next assay relates to SNB-75 CNS. To be noted: 10 µM unless noted.
The next assay deals with SNB-19 CNS. The note with it: 10 µM unless noted.
For the next assay, the system named is U251 CNS. The note with it: 10 µM unless noted.
In a further assay the test system is PC-3 prostate. To be noted: 10 µM unless noted.
The next assay deals with SK-MEL-5 melanoma. The note with it: 10 µM unless noted.
The next assay concerns UACC-62 melanoma. To be noted: 10 µM unless noted.
The next assay relates to LOX IMVI melanoma. To be noted: 10 µM unless noted.
A further assay deals with SK-MEL-28 melanoma. To be noted: 10 µM unless noted.
In the next assay the test system is SK-MEL-2 melanoma. The note with it: 10 µM unless noted.
A further assay relates to EKVX NSCLC. To be noted: 10 µM.
For a further assay, the system named is SN12C renal. The note with it: 10 µM unless noted.
For another assay, the system named is UO-31 renal. To be noted: 10 µM unless noted.
Another assay concerns TK-10 renal. To be noted: 10 µM unless noted.
Another assay has as its system ACHN renal. The note with it: 10 µM unless noted.
Another assay has as its system CAKI-1 renal. To be noted: 10 µM unless noted.
For the next assay, the system named is A498 renal. The note with it: 10 µM unless noted.
The test system of the next assay is CCRF-CEM leukemia. To be noted: 10 µM.
For the next assay, the system named is MOLT-4 leukemia. To be noted: 10 µM unless noted.

For `O=C1C(=O)c2ccccc2C(O)=C1CCCc1ccc(C2CCCC2)cc1`, the growth in the assay on HCT-15 colon is 19.6%; with HT29 colon it was 34.7%; in the assay with SNB-75 CNS, 39.9%; in the assay on SNB-19 CNS, 40.9%; in the assay with U251 CNS, 29.2%; with PC-3 prostate it was 35.6%. Also, the growth in the assay on SK-MEL-5 melanoma was 15.6%; in the assay with UACC-62 melanoma, 40.7%; with LOX IMVI melanoma, 1.77% (active); in the assay with SK-MEL-28 melanoma it was 53.1%; in the assay with SK-MEL-2 melanoma, 33.2%; in the assay with EKVX NSCLC, 27%. The growth in the assay on SN12C renal is 49.5%; with UO-31 renal it was 45.8%; with TK-10 renal, 36.7%; in the assay on ACHN renal it was 30.8%; in the assay with CAKI-1 renal it was 67.8%; in the assay with A498 renal it was 24.2%. Moreover, the growth is 24.4% in the assay on CCRF-CEM leukemia and 14.1% in the assay with MOLT-4 leukemia.
As for `c1cc(C2CCCCC2)ccc1OCCCCCCN1CCNCC1`, the growth in the assay with HCT-15 colon is -64.5% (active); in the assay with HT29 colon, 4.38% (active); with SNB-75 CNS, 31.2%; in the assay with SNB-19 CNS, 57.6%; in the assay with U251 CNS, -8.72% (active); in the assay with PC-3 prostate it was 27.5%. Moreover, the growth in the assay with SK-MEL-5 melanoma was 34.4%; with UACC-62 melanoma it was 70.3%; in the assay on LOX IMVI melanoma, -90.5% (active); in the assay with SK-MEL-28 melanoma, 60.1%; in the assay on SK-MEL-2 melanoma it was 87.8%; in the assay on EKVX NSCLC it was 90.5%. Besides, the growth with SN12C renal was 59.1%; in the assay on UO-31 renal it was 56.6%; in the assay with TK-10 renal, 57%; in the assay with ACHN renal, -7.79% (active); in the assay on CAKI-1 renal, 55.7%; with A498 renal it was 61.5%. In addition, the growth with CCRF-CEM leukemia was -51.7% (active); with MOLT-4 leukemia it was -48.5% (active).
For the compound `COc1ccc2c(N)ncc(C#Cc3cc(C(=O)Nc4ccc(CN5CCN(C)CC5)c(C(F)(F)F)c4)cnc3C)c2c1`, the growth in the assay with HCT-15 colon is -76.2% (active); in the assay with HT29 colon, -78.3% (active); in the assay with SNB-75 CNS, -11.1% (active); in the assay on SNB-19 CNS it was -82.2% (active); with U251 CNS it was -92.2% (active); with PC-3 prostate, -69.4% (active). The growth is -51.4% (active) in the assay with SK-MEL-5 melanoma; 28.2% in the assay on UACC-62 melanoma; -71.4% (active) with LOX IMVI melanoma; -80.2% (active) in the assay with SK-MEL-28 melanoma; -15.4% (active) in the assay on SK-MEL-2 melanoma; -1.21% (active) in the assay on EKVX NSCLC. The growth in the assay with SN12C renal is -45.4% (active); with UO-31 renal, -45.1% (active); with TK-10 renal it was -60.2% (active); in the assay with ACHN renal, -78.5% (active); in the assay with CAKI-1 renal, 39.9%; in the assay with A498 renal, 15.4%. Further, the figures for the growth in the assay on CCRF-CEM leukemia and with MOLT-4 leukemia were -25.4% (active) and -36.6% (active), respectively.
As to `CCOC(=O)C1=C(c2ccccc2)NC(=O)NC1CN1C(=O)c2ccccc2C1=O` (stereo not given), the growth with HCT-15 colon was 115%; in the assay with HT29 colon, 110%; in the assay with SNB-75 CNS, 98.8%; in the assay on SNB-19 CNS, 107%; in the assay with U251 CNS, 102%; in the assay on PC-3 prostate it was 100%. Moreover, the growth with SK-MEL-5 melanoma is 104%; in the assay on UACC-62 melanoma, 98.5%; in the assay with LOX IMVI melanoma it was 110%; in the assay with SK-MEL-28 melanoma, 105%; in the assay with SK-MEL-2 melanoma, 101%; with EKVX NSCLC, 130%. Further, the growth is 107% with SN12C renal; 102% in the assay with UO-31 renal; 111% with TK-10 renal; 111% in the assay on ACHN renal; 105% in the assay with CAKI-1 renal; 118% in the assay with A498 renal. For the same compound, the growth in the assay with CCRF-CEM leukemia is 54.4%; in the assay with MOLT-4 leukemia it was 2.02% (active).
With `CCC(C)C1NC(=O)C(CCCCN)NC(=O)C(CCCCN)NC(=O)C(CC(C)C)NC(=O)C(CCCCN)NC(=O)C(C(C)CC)NC(=O)C(C(C)C)NC(=O)C(C(C)CC)NC(=O)C(CCCCN)NC(=O)C(CCCCN)NC(=O)C(C)NC(=O)C(CCCCN)NC(=O)C(CC(C)C)NC1=O` (stereo not given), the growth with HCT-15 colon was 35.4%; in the assay on HT29 colon it was 5.52% (active); in the assay with SNB-75 CNS, 36.9%; in the assay on SNB-19 CNS, 20.9%; in the assay on U251 CNS it was 6.7% (active); in the assay with PC-3 prostate, 6.52% (active). The growth in the assay on SK-MEL-5 melanoma was 2.11% (active); in the assay on UACC-62 melanoma, 22.1%; with LOX IMVI melanoma it was 50.5%; in the assay on SK-MEL-28 melanoma it was 48.2%; in the assay with SK-MEL-2 melanoma, 28.6%; in the assay on EKVX NSCLC, 13.5%. Moreover, the growth with SN12C renal is 12.3%; with UO-31 renal it was 14.6%; with TK-10 renal, 19.5%; in the assay with ACHN renal, 3.79% (active); in the assay on CAKI-1 renal, 6.74% (active); in the assay on A498 renal, 21.8%. In addition, the growth was 22% in the assay on CCRF-CEM leukemia and 22.2% in the assay with MOLT-4 leukemia.
As to `O=C1C(Cl)=C(Nc2ccc(Nc3ccccc3)c(NC3=C(Cl)C(=O)c4ccccc4C3=O)c2)C(=O)c2ccccc21`, the growth in the assay with HCT-15 colon is 56.2%; in the assay with HT29 colon, 66.4%; with SNB-75 CNS, 81.3%; in the assay with SNB-19 CNS, 52.3%; in the assay on U251 CNS it was 33.5%; in the assay with PC-3 prostate, 48%. For the same compound, the growth is 90.9% in the assay with SK-MEL-5 melanoma; 39.4% in the assay with UACC-62 melanoma; 63.3% with LOX IMVI melanoma; 113% with SK-MEL-28 melanoma; 106% in the assay with SK-MEL-2 melanoma; 65.8% in the assay on EKVX NSCLC. Also, the growth in the assay on SN12C renal was 85%; in the assay with UO-31 renal, 57.3%; with TK-10 renal, 27.8%; in the assay on ACHN renal it was 34.4%; in the assay on CAKI-1 renal it was 45.3%; in the assay on A498 renal it was 53%. The growth with CCRF-CEM leukemia is 37.9%; in the assay on MOLT-4 leukemia, 37.3%.
Consider `CC1C(=O)CCCC1=O`, for which the growth was 96.6% in the assay on HCT-15 colon; 94% in the assay with HT29 colon; 90.9% with SNB-75 CNS; 106% in the assay with SNB-19 CNS; 108% in the assay on U251 CNS; 108% in the assay with PC-3 prostate. Also, the growth in the assay with SK-MEL-5 melanoma was 106%; in the assay on UACC-62 melanoma, 103%; with LOX IMVI melanoma, 106%; in the assay with SK-MEL-28 melanoma, 105%; with SK-MEL-2 melanoma, 99%; in the assay on EKVX NSCLC, 110%. In addition, the growth in the assay on SN12C renal is 95.6%; in the assay with UO-31 renal, 86.7%; with TK-10 renal it was 102%; in the assay on ACHN renal, 104%; in the assay on CAKI-1 renal, 100%; in the assay with A498 renal, 138%. Moreover, the values for the growth with CCRF-CEM leukemia and in the assay with MOLT-4 leukemia were 92.1% and 95.1%, respectively.
As to `CCOC(=O)C1=C(C(F)(F)F)NC(=S)NC1CN1C(=O)c2ccccc2C1=O` (stereo not given), the growth in the assay on HCT-15 colon is 109%; in the assay on HT29 colon, 108%; in the assay on SNB-75 CNS it was 104%; with SNB-19 CNS, 112%; in the assay on U251 CNS, 102%; in the assay with PC-3 prostate, 90.5%. Besides, the growth is 103% in the assay on SK-MEL-5 melanoma; 101% in the assay with UACC-62 melanoma; 105% in the assay with LOX IMVI melanoma; 108% with SK-MEL-28 melanoma; 100% in the assay on SK-MEL-2 melanoma; 113% in the assay with EKVX NSCLC. The growth in the assay with SN12C renal is 105%; with UO-31 renal it was 98.1%; in the assay on TK-10 renal, 107%; with ACHN renal, 105%; in the assay with CAKI-1 renal, 88.3%; in the assay on A498 renal it was 133%. The growth is 40.7% in the assay with CCRF-CEM leukemia and 93.7% with MOLT-4 leukemia.
